Only some compounds are listed: those with a hit (about 2.4% of all), similar ones and a draw of the others.
WRN helicase inh = inhibitors of human WRN helicase; hit rate 0.46% among 360,000; WRN helicase unwinding, fluorescent forked duplex, kinetic; Potency, µM (top dose mostly 114 µM), most hits filed as inhibitors; AID 651768; also: nearly all actives have a fitted effect of over 55% in size
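Kinetic fluorescence helicase assay: unwinding of a quenched forked DNA duplex (100 nM final) with 2 mM ATP final raises red fluorescence (525/598 nm). Compounds sat 15 min at room temperature with 20 nM WRN beforehand.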
POLH inh = DNA polymerase eta (human) inhibition. recombinant Pol eta, fluorescent DNA replication assay. Potency, µM (titrated, usually from 114 µM), actives largely listed as inhibitors. hit rate 1.2% among 390,000. Q9Y253
Target sequence (Q9Y253 whole entry, looked up): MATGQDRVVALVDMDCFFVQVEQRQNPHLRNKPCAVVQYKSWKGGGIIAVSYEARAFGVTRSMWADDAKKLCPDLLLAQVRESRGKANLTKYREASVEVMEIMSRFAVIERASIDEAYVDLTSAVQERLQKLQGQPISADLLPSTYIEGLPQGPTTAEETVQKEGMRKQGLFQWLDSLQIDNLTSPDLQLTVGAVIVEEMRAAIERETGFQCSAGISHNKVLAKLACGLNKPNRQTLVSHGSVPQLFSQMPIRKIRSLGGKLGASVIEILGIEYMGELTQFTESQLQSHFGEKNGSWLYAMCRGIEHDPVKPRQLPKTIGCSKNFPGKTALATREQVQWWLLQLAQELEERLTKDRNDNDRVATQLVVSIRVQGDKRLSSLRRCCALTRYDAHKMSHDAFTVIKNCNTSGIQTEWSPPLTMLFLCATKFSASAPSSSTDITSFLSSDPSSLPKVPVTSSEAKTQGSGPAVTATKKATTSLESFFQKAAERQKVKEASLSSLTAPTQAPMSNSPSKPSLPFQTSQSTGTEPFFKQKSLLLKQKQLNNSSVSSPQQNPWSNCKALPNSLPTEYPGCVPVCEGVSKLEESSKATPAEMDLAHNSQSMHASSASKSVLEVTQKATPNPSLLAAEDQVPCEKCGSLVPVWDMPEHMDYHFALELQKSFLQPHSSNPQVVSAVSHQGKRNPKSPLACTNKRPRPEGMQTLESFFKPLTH
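Pol eta at 10 nM preincubated with compounds 15 min at room temperature; reaction started with fluorescent substrate (50 nM final) and read kinetically at 0 and 10 min.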
POLI inh = inhibitors of human DNA polymerase iota | Q9UNA4 | Pol iota fluorescent replication assay, 10 min | Potency, µM (series often up to 115 µM), usual class: inhibitors | hit rate 1% among 390,000
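Fluorescent replication assay read twice, at 0 min and 10 min after adding 50 nM (final) substrate. Enzyme (10 nM) and compounds were first incubated 15 min at room temperature; enzyme-free buffer wells were negative controls.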
Pol beta inh = blocks human DNA polymerase beta activity; P06746; Pol beta primer extension/strand displacement, fluorescence kinetic; Potency, µM (doses to about 114 µM), hits mostly inhibitors; hit rate 1.3% among 340,000; AID 485314
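Human Pol beta at 10 nM; strand-displacement substrate 50 nM final. Compound exposure 15 min at room temperature before start, reaction 10 min at room temperature.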
FEN1 inhibitor = inhibitors of human flap endonuclease 1 | P39748 | Recombinant FEN1 flap cleavage, fluorescence, 15 min | Potency, µM (series often up to 114 µM), hits mostly inhibitors | hit rate 0.35% among 390,000 | AID 588795; also: nearly all actives have a fitted effect of over 65% in size
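FEN1 at 10 nM, compound pretreatment for 15 min (room temperature), 50 nM final substrate to initiate; endpoint reads at 0 and 15 min; DMSO-only plates used as vehicle background.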
Pol kappa inh = inhibitors of human DNA polymerase kappa. hit rate 0.53% among 400,000. purified Pol kappa, fluorescent DNA synthesis assay, 10 min. Q9UBT6. Potency, µM (doses to about 107 µM), usual class: inhibitors
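Fluorescent qHTS in 1536-well format: enzyme (10 nM) and compound sat 15 min at room temperature before 50 nM substrate (final) was added. Signal taken at 0 and 10 min; no-enzyme buffer wells were negative controls.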
A number is an active result; i = inactive; ? = inconclusive; nt = no result given; ! = a repeat was not active; [ ] = another dose, or the depositor's remark. Calls follow the shape of the dose curve; as a rule, active = well fitted curve in the direction sought with a large enough effect; inconclusive = small, poorly fitted or top-dose-only effect, or another doubt; inactive = no such curve, though single readings can be large; an effect the other way counts as inactive or inconclusive.

SMILES	WRN helicase inh	POLH inh	POLI inh	Pol beta inh	FEN1 inhibitor	Pol kappa inh
Cc1cc(NC(=O)c2cc(-c3cccc(Cl)c3)on2)nn1Cc1ccc(Cl)cc1	nt	i	i	i	i	i
CC(C)(C)NC[C@H](O)c1cc(Cl)c(N)c(Cl)c1	nt	nt	nt	nt	nt	i[12 µM]
CCCCCCCCCCCCCCCC[n+]1ccccc1	i	i	i	nt	79µM	i
Cc1ccc(N2C(=O)/C(=C/N3CCN(C(=O)c4ccco4)CC3)C(=O)NC2=S)cc1C	?	i	18µM	i	i	i
COc1ccc(C(=O)O)cc1OC	i	i	i	nt	i	i
COc1ccc(N2C(=O)/C(=C/c3ccc(N(C)C)o3)C(=O)NC2=S)cc1	i	i	?	i	i	i
NC(CC(=O)O)C1CCCCC1 (stereo not given)	nt	nt	nt	i	nt	nt
Cc1cc(C(C#N)c2ccc(Cl)cc2)c(Cl)cc1NC(=O)c1cc(I)cc(I)c1O (stereo not given)	i	50µM	?	nt	28µM	?
Cc1cccc(N2C(=O)/C(=C/N3CCN(C(=O)c4ccco4)CC3)C(=O)NC2=S)c1	?	i	i	i	i	i
CCCN(CCC)[C@@H]1CCc2c(F)ccc(O)c2C1	nt	i	i	i	nt	nt
COCCNC(=O)Cn1cc(/C=C2\C(=O)NC(=O)N(c3ccccc3F)C2=O)c2ccccc21	i	i	20µM	i	i	i
O=C(O)c1cc[c]([Hg][Cl])cc1	i	i	1.8µM	14µM	25µM	i
COc1cccc2c1C(=O)c1c(O)c3c(c(O)c1C2=O)C[C@@](O)(C(=O)CO)C[C@@H]3O[C@H]1C[C@H](N)[C@H](OC2CCCCO2)[C@H](C)O1 (stereo not given in full)	nt	nt	?	nt	18µM	10µM
N.N.N.N.N.N.N.N.N.N.N.N.N.N.O.O.[Ru+4].[Ru+5].[Ru+5]	nt	nt	nt	nt	nt	27µM
CC(C)c1c(CN(C)[C@@H](C)Cc2ccccc2)n(C)n(-c2ccccc2)c1=O	nt	nt	nt	nt	nt	i[12 µM]
O=C1NC(=O)N(c2ccccc2)C(=O)/C1=C/c1ccc(Sc2ccccc2)o1	45µM	?	i	i	i	?
CC(N)C(O)c1ccc(O)c(O)c1 (stereo not given)	nt	nt	nt	nt	nt	3.2µM!
COc1ccc(/C=C2/C(=O)NC(=S)N(C3CC3)C2=O)cc1CN1C(=O)c2ccccc2C1=O	14µM	?	?	i	i	i
O=C1NC(=O)C(=Cc2ccc(Oc3ccc([N+](=O)[O-])cc3)cc2)C(=O)N1	25µM	?	i	?	i	i
c1cc2c(cc1[C@H]1OC[C@@H]3[C@H]1CO[C@H]3c1ccc3c(c1)OCO3)OCO2	nt	nt	nt	nt	nt	i[19.4 µM]
COc1ccc(CNC(=O)c2ccc(C(C)C)cc2)cc1	i	i	i	i	i	i
COc1ccc(CNC(=O)C2CCN(c3nc(OC)nc(OC)n3)CC2)cc1	i	i	89µM	i	i	i
CN1CCc2cc3c(cc2[C@@H]1[C@@H]1OC(=O)c2c1ccc1c2OCO1)OCO3	nt	nt	nt	nt	nt	i[12 µM]
COc1cc(C=C2C(=O)NC(=O)NC2=O)ccc1OCc1ccc([N+](=O)[O-])cc1	45µM	i	i	i	i	i
CC[C@H](C)/C=C(C)/C=C/C1=CC2=C(Cl)C(=O)[C@](C)(OC(C)=O)C(=O)C2=CO1	50µM	20µM	50µM	nt	?	79µM
SMILES	WRN helicase inh	POLH inh	POLI inh	Pol beta inh	FEN1 inhibitor	Pol kappa inh
COc1ccc(N2C(=O)NC(=O)/C(=C\c3cn(CC(=O)N4CCOCC4)c4ccccc34)C2=O)c(OC)c1	i	i	13µM	i	?	i
O=c1ccc2cc(O[C@@H]3O[C@H](CO)[C@@H](O)[C@H](O)[C@H]3O)c(O)cc2o1	i	i	i	nt	i	i
c1ccc(N2CCCC3(CCNCC3)C2)nc1	nt	nt	nt	nt	nt	i
CC1(C)[C@@H](O)C[C@H]2[C@](C)(O)[C@@H]3CC[C@H]4[C@@H](O)[C@@]3(C[C@@H](O)[C@@]21O)C[C@@]4(C)O	nt	nt	nt	nt	nt	i[19.4 µM]
COC(=O)c1ccc(N=C(c2ccccc2)c2c(O)n(C)c(=O)n(C)c2=O)cc1	i	i	32µM	i	i	i
COCCNC(=O)Cn1cc(/C=C2\C(=O)NC(=O)N(c3cccc(C)c3C)C2=O)c2ccccc21	?	i	i	i	i	i
CN(C)CCNC(=S)Nc1ccccc1Cl	i	i	i	i	i	i
NCC(CC(=O)O)C1CCCCC1 (stereo not given)	i	i	100µM	i	i	i
COC(C(=O)C(O)C(C)O)C1Cc2cc3cc(OC4CC(OC5CC(O)C(OC)C(C)O5)C(OC(C)=O)C(C)O4)c(C)c(O)c3c(O)c2C(=O)C1OC1CC(OC2CC(OC3CC(C)(O)C(OC(C)=O)C(C)O3)C(O)C(C)O2)C(O)C(C)O1 (stereo not given)	nt	nt	nt	nt	nt	21µM
CCC1(c2ccccc2)C(=O)NC(=O)N(C(=O)c2ccccc2)C1=O (stereo not given)	nt	nt	nt	nt	nt	i[19.4 µM]
CC(=O)OC1CC2C(C)(C)C(O)C=C[C@@]2(C)C2CC[C@]3(C)C(=CC(=O)OC3c3ccoc3)[C@]12C (stereo not given in full)	nt	nt	nt	nt	nt	i
C[C@@H]1O[C@@H](Oc2c(-c3ccc(O)c(O)c3)oc3cc(O)cc(O)c3c2=O)[C@H](O)[C@H](O)[C@H]1O	i	?	35µM	nt	?	45µM
CC(N)[C@@H](O)c1ccccc1 (stereo not given in full)	nt	nt	nt	nt	nt	i
c1ccc2c(c1)[IH]c1ccccc1-2	i	i	?	nt	50µM	i
ClCCN(CCCl)c1ccc(/C=C/c2ccnc3ccccc23)cc1	nt	nt	i	nt	i	i
O=c1[nH]c(=S)n(-c2ccccc2)c(O)c1/C=N/N1CCCCC1c1cccnc1 (stereo not given)	79µM	i	?	?	i	i
CN(CC(=O)NC(=O)NCc1ccco1)CC(=O)Nc1ccccc1Cl	i[11.6 µM]	?	50µM	i	i	?
COc1ccc(N2C(=O)/C(=C/c3cccs3)C(=O)NC2=S)cc1	45µM	i	?	i	i	i
CN1C(=O)/C(=C\N2CCc3ccccc32)C(=O)NC1=S	50µM	i	?	i	i	i
O=C1NC(=S)N(c2ccc(F)cc2)C(=O)/C1=C/c1ccccc1O	i	i	i	i	i	i
CN1[C@@H]2CC[C@H]1CC(OC(c1ccc(F)cc1)c1ccc(F)cc1)C2 (stereo not given in full)	nt	nt	nt	nt	nt	i[19.4 µM]
O=C1/C(=C/c2ccc(N(CCCl)CCCl)cc2)Cc2ccccc21	nt	nt	i	nt	i	i
NC(N)=N/N=C/c1cn(-c2ccccc2)nc1-c1cccs1	i	i	i	28µM	i	i
CC1=NNC(=O)C1Br (stereo not given)	28µM	i	28µM	nt	i	i
CCn1cc(C=C2C(=O)NC(=O)NC2=O)c2ccccc21	i	i	20µM	?	i	i
CCOC(=O)c1ccc(N=C(c2ccccc2)c2c(O)n(C)c(=O)n(C)c2=O)cc1	i	i	?	i	i	i
